# CYP2C19 inh: human CYP2C19 inhibition. 96,000 tested, 21% active. CYP2C19 Supersomes, luciferin-H EGE luminescence, 30 min. P33261. inhibition, % at 5 µM;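 active = CYP2C19 inhibition above a set limit at 5 µM in the primary screen, cut at about 50% in these data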
# Target sequence (P33261 whole entry, looked up): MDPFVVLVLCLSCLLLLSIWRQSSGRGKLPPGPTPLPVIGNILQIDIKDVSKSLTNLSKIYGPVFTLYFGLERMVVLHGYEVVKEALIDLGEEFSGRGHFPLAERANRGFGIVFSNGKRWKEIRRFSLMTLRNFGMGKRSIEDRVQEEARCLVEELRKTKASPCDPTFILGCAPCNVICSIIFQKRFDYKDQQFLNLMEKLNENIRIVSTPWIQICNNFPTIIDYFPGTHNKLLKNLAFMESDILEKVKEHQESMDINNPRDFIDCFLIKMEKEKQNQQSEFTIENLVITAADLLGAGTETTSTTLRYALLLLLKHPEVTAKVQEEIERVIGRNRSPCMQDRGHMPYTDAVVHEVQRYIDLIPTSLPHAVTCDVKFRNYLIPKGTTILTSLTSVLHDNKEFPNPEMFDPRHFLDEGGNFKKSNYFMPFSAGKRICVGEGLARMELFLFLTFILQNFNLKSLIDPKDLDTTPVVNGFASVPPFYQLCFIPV
# CYP2C19 act: activators of human cytochrome P450 2C19; AID 1025; P33261; 96,000 tested, under 10 active; recombinant CYP2C19, luciferin-H EGE luminescence; stronger effect = higher value; 0 = fully inhibited enzyme, 1 = untreated enzyme; activation factor at 5 µM;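 active = activation factor of at least 2 at 5 µM in the primary screen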
# Measles CPE: protection of cells from measles virus; Measles virus-infected cells, CPE protection, absorbance; protection (pct of control), % at 4 µM; 140,000 tested, 1.5% active; AID 841; in the data active = protection mostly above about 24%, no sharp cut-off; inactive = mostly below about 26%
# CYP2C9 act: activators of human CYP2C9; P11712; recombinant CYP2C9, luciferin-H conversion, luminescence; stronger effect = higher value; factor 1 = untreated enzyme, 0 = blocked; activation factor at 5 µM; 96,000 tested, 1.4% active; AID 1024;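 active = activation factor of 2 or more for CYP2C9 at a 5 µM dose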
# CYP2C9 inh: human CYP2C9 inhibition; CYP2C9 Supersomes, luciferin-H conversion, luminescence; inhibition, % at 5 µM; 96,000 tested, 20% active; AID 777;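 active = blocking of liver enzyme CYP2C9 beyond about 50% at 5 µM, limit read from the data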
# A number is an active result; . = inactive; / = no result shown. In the library only some 22% were active in any assay of this set; here they are far more common.
SMILES,CYP2C19 inh,CYP2C19 act,Measles CPE,CYP2C9 act,CYP2C9 inh
CCCCN1C(=O)C(O)(CC(=O)c2ccco2)c2cc(Br)ccc21 (centres undefined),67,.,.,.,.
CN1CCN(C(c2cccc(Cl)c2)c2ccccc2Cl)CC1 (centres undefined),/,/,.,/,/
Cc1ccc(S(=O)(=O)NCc2ccco2)c(C)c1C,56,.,.,3.5,.
O=c1cc(-c2ccncc2)oc2ccccc12,86,.,.,.,.
CC(SC1=NCCS1)C(=O)Nc1nnc(-c2ccc(Br)cc2)s1 (centres undefined),.,.,.,.,56.7
CCc1cccc(CC)c1N(COC)C(=O)Cn1ccccc1=N,.,.,.,.,.
COCCCn1c(=NC(=O)c2ccncc2)c(C#N)cc2c(=O)n3cccc(C)c3nc21,70.4,.,.,.,80.6
COc1ccc(CCCC(=O)N/N=C/c2cccc(OC)c2O)cc1C,/,/,.,/,/
CCCCC(c1nnnn1CC1CCCO1)N1CCN(c2nc3ccccc3s2)CC1 (centres undefined),69.5,.,.,.,76.3
CC(=O)Nc1cc(S(=O)(=O)C(F)(F)F)ccc1Cl,.,.,.,.,.
Cc1cc(=O)c2n(Cc3ccc(Cl)cc3)nc[n+]2[nH]1,.,.,.,.,.
COc1cccc(OC)c1OCCCCN1CCCC1,.,.,.,.,.
O=C(Nc1ccc2c(c1)OCCO2)c1cccnc1,.,.,.,.,.
Cc1ccc(Cl)cc1Nc1nc(-c2sc(NC(=O)c3cccc(Cl)c3)nc2C)cs1,.,.,.,.,55
CC(C)(C)C(=O)n1nc(-c2ccccc2)oc1=O,/,/,.,/,/
COc1ccc2c(c1)sc1nc(-c3ccccc3)cn12,82.1,.,.,.,92.1
O=C(Nc1ccc2c(c1)OCO2)C1(S(=O)(=O)c2ccc(Cl)cc2)CC1,.,.,.,.,84.7
COc1cc2oc3ccccc3c2cc1N(CC(=O)N(C)C)S(=O)(=O)c1ccc(C)cc1,.,.,.,.,63.3
COc1ccc(NC(=O)c2c(Nc3ccccc3)sc(C(=O)c3ccc(F)cc3)c2N)cc1,.,.,.,.,.
CN1C(=O)/C(=C\c2ccccc2)Sc2ccc(C(=O)N3CCN(c4ccccn4)CC3)cc21,72,.,.,.,77
CCc1c(C)sc(NC(=O)c2cccs2)c1C(=O)OC(C)C,50.7,.,.,.,64.3
CCOc1cc(C=O)ccc1OCCSc1ccc(Cl)cc1,.,.,.,.,81
COc1ccc(-c2csc(NC(=O)c3ccco3)n2)cc1,/,/,.,/,/
COc1ccc(NCc2nnc(SCC(=O)NCc3ccco3)n2-c2ccccc2OC)cc1,/,/,.,/,/
CC(=NCc1ccncc1)C1=C(O)c2ccccc2C1=O,65,.,.,.,83
SMILES,CYP2C19 inh,CYP2C19 act,Measles CPE,CYP2C9 act,CYP2C9 inh
NC(=O)SCC(=O)Nc1ccc(Cl)c(Cl)c1,.,.,.,.,73.7
Cn1c(=O)n(C/C=C/c2ccccc2)c(=O)c2c1nc1n2CCCN1c1ccc(F)cc1,.,.,.,.,.
CC(=O)Nc1ccc(S(=O)(=O)N/N=C/c2ccc(C)s2)cc1,/,/,.,/,/
COc1ccc(NC(=O)C2CCCN(S(=O)(=O)c3cccs3)C2)cc1OC (centres undefined),.,.,.,.,.
COC(=O)c1ccccc1N1C(=O)C2C(C1=O)C1C=CC2C12CC2 (centres undefined),.,.,.,.,.
CCOC(=O)c1nnn(-c2nonc2N)c1CN(C)Cc1ccccc1,.,.,.,.,83
CC(C)c1ccc(NCCC(=O)c2ccc(Br)cc2)cc1,/,/,.,/,/
O=c1c2ccccc2nc(/C=C/c2c[nH]c3ccccc23)n1-c1ccc([N+](=O)[O-])cc1,/,/,32,/,/
Cc1ccc2[nH]c(C)c(CCNC(=O)C3CCCCC3C(=O)OCC(F)(F)F)c2c1 (centres undefined),/,/,.,/,/
CN(CCOC(=O)c1ccc2c(c1)OCCO2)Cc1ccccc1,54.2,.,.,.,62.4
Cc1cc(C(=O)CSc2nncs2)c(C)n1-c1ccc2c(c1)OCO2,86,.,.,.,53
CCN(CC)S(=O)(=O)c1cc(NC(=O)CCCOc2ccc(C(C)=O)cc2)ccc1C,/,/,.,/,/
Cn1nnnc1SCC(=O)N1CCCc2ccccc21,/,/,.,/,/
CCOC(=O)c1c(NC(=O)C2CCCO2)sc(C(N)=O)c1C (centres undefined),/,/,.,/,/
Cc1ccc(NC(=O)CSc2nnc(-c3ccco3)c(-c3ccco3)n2)cc1,98.0,.,.,.,95.2
COc1ccc(N(C(=O)C(C)C)S(=O)(=O)c2cccs2)cc1,97.0,.,.,.,80.2
COc1cc(C(=O)Nc2cccc(-c3nc4ncccc4o3)c2C)cc(OC)c1OC,.,.,.,.,.
O=C(NCc1ccccc1)NC1(C(=O)N2CCOCC2)CCCCC1,.,.,.,.,.
CCC(=O)Nc1cc(C(=O)OCC(=O)c2ccccc2Cl)ccc1C,.,.,.,2.1,.
Cc1ccc(C2CC(c3ccccc3C)n3nc(N)nc3N2)cc1 (centres undefined),/,/,.,/,/
CNC(=S)NN(c1ccccc1)c1ccccc1,78,.,.,.,.
c1ccc(CCn2nnnc2CN2CCc3ccccc32)cc1,98,.,.,.,86
Brc1cccc(-c2nnc3sc(CN4CCC5(CC4)OCCO5)cn23)c1,.,.,.,.,.
CCCCCc1cc(O)c2c(C)cc(=O)oc2c1,70,.,63,.,59
CCOC(=O)/C(N)=C/c1ncc(C(F)(F)F)cc1Cl,.,.,.,.,.
SMILES,CYP2C19 inh,CYP2C19 act,Measles CPE,CYP2C9 act,CYP2C9 inh
CCOc1cc(NC(=O)c2cnccn2)c(OCC)cc1NC(=O)c1ccc(OC)cc1,.,.,/,.,.
O=C(CSc1nnc(CCc2nc3ccccc3[nH]2)n1-c1ccccc1)NCc1ccccc1,/,/,.,/,/
CCCNC(=O)c1cccc(Cn2nc(C)c(Br)c2C)c1,85,.,.,.,63
COCCn1nnnc1C(c1ccccc1)N1CCN(C)CC1 (centres undefined),.,.,.,.,.
Cc1ccc(C)c(N2CCN(C(=O)C3CCCN(S(=O)(=O)c4cnc[nH]4)C3)CC2)c1 (centres undefined),.,.,.,.,.
Cc1sc(NC(=O)CN2CCOCC2)nc1-c1ccc2c(c1)CCN2S(=O)(=O)c1ccccc1,.,.,.,.,.
CCN(CC)S(=O)(=O)c1cc(C(=O)n2cccn2)c(Cl)cc1Cl,66.1,.,.,2.3,.

# High-throughput results (PubChem BioAssay)
